# Rows were chosen to be rich in hits. Some 15% of all compounds tested hit in one or more screens of this group.
# Pf growth 48h = P. falciparum growth inhibition at 48 hours (one generation). P. falciparum luciferase growth in erythrocytes, 48 h. Potency, µM (top dose mostly 28.7 µM), actives largely listed as inhibitors. actives 5.9% (n = 310,000). AID 504832
#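 Cell-based growth assay: transgenic P. falciparum expressing firefly luciferase, cultured in red cells within RPMI 1640 containing 0.5% w/v Albumax, 24 mM bicarbonate and gentamycin. A drop in luciferase activity indicates inhibition.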
# HCMV inh = human cytomegalovirus inhibition. HFF cells, HCMV-luciferase reporter, 72 h; stronger effect = lower value. activity change, negative = inhibition, % at 57.5 µM. actives 4.5% (n = 410,000). AID 1259415; in the data active = activity change below about -60%; inconclusive = no clear call, values can overlap the other calls; inactive = above about -39%
#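 After 16 h attachment at 37C, HFF cells received test compound and HCMV-luciferase (1 PFU/cell); reporter luminescence read 72 h later, data normalized against buffer-only and known inhibitor Salinomycin.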
# Pf growth 96h = P. falciparum growth inhibition at 96 hour, primary screen for plastid delayed-death inhibitors. Potency, µM (series often up to 28.7 µM), actives largely listed as inhibitors. actives 6.9% (n = 320,000). AID 504834. P. falciparum luciferase reporter growth, 96 h
#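 Delayed-death screen, second-generation endpoint: infected erythrocytes, 2% hematocrit, 0.05% parasitemia final; 96 hours at 37 C, 5% CO2; luciferase detection reagent; luminescence decrease equals reduced growth.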
# HCV inh = blocks hepatitis C virus. Huh7.5.1 HCVcc-Cre infection, luciferase reporter, 44 h. Potency, µM (highest dose often 41.8 µM), hits mostly inhibitors. actives 3.4% (n = 340,000)
#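 Infectious HCV cell culture screen: compound-treated cells (1,000/well, pre-plated 4 h) are infected with HCVcc-Cre at roughly 0.5 moi and grown 44 h. Infection is quantified by luciferase signal after 15 min substrate incubation at room temperature.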
# SARS PLpro yeast = inhibitors of SARS-CoV papain-like protease in yeast; Potency, µM (highest dose often 32.9 µM), most hits filed as activators; S. cerevisiae expressing SARS-CoV PLpro, growth rescue; actives 0.19% (n = 330,000); calls by dose curve; note: nearly all actives have a fitted effect of over 55% in size
# Sm TGR inh = blocks Schistosoma mansoni thioredoxin glutathione reductase | Q962Y6 | AID 485364 | Potency, µM (highest dose often 114 µM), usual class: inhibitors | purified TGR, DTNB reduction, TNB absorbance 405 nm | actives 3% (n = 360,000); note: nearly all actives have a fitted effect of over 60% in size
#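 First, TGR (20 nM dispensed) and NADPH were mixed with compound. Second, a 15 min room-temperature incubation followed. Third, further NADPH and then DTNB were added to start the reaction. Finally, TNB absorbance was monitored kinetically.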
# A number is an active result; - = inactive; ? = inconclusive; . = no result given; [ ] = remark or other dose. Unless noted, calls come from the whole dose curve; as a rule, active = well fitted curve in the direction sought with a large enough effect; inconclusive = small, poorly fitted or top-dose-only effect, or another doubt; inactive = no such curve, though single readings can be large; an effect the other way counts as inactive or inconclusive.
SMILES,Pf growth 48h,HCMV inh,Pf growth 96h,HCV inh,SARS PLpro yeast,Sm TGR inh
CC(C)(C)SC(=O)CC1NS(=O)(=O)OC2CCCCC12 (stereo not drawn),-,-,-,-,-,-
CC(C)(C)NC(=O)c1cccc(NC(=O)c2ccc(NC(=O)c3ccco3)cc2)c1,-,-,-,2.5µM,-,-
COc1cccc(NC(=O)c2oc3ccccc3c2NC(=O)c2cc3ccccc3o2)c1,.,-,.,.,.,-
Cc1cc(C(=O)CSc2nnc(-c3ccco3)o2)c(C)n1CC1COc2ccccc2O1 (stereo not drawn),10µM,-,4.7µM,?,-,-
O=C(CCNC(=O)c1ccc(Cl)cc1)NCC(c1ccco1)N1CCCC1 (stereo not drawn),12µM,-,?,-,-,-
COc1ccc2cnn(CCOc3cc(C)ccc3C(C)C)c(=O)c2c1OC,?,-,10µM,?,-,-
COC(=O)c1cc(NC(=O)c2ccc([N+](=O)[O-])cc2)c(=O)oc1C,-[1.15 µM],-,?,-,-,56µM
CCOC(=O)c1sc(NC(=O)CCN2CCC(C)CC2)c(C(=O)OCC)c1C,-,-,-,?,-,-
COc1ccc2cc(C3(C)NC(=O)N(CC(=O)NCC(F)(F)F)C3=O)ccc2c1 (stereo not drawn),-,-,-,-,-,-
COc1ccccc1NC(=O)COc1cc(Br)c(CNCCCN2CCOCC2)cc1OC,?,-,-,11µM,-,-
O=C(COc1ccc(Cl)cc1Br)N1CCN(c2ncccn2)CC1,?,-,?,?,-,-
CCCCN(C(=O)c1cc2c(s1)CCC2)c1c(N)n(CCCC)c(=O)[nH]c1=O,-,-,-,11.2µM,.,-
CCOc1ccc(C2CC(=O)c3c([nH]c(C(=O)OCCOc4ccccc4)c3C)C2)cc1 (stereo not drawn),.,-106,.,.,.,-
CC(C)c1ccc(C(=O)Nc2ccc(S(=O)(=O)NC3=NCCCCC3)cc2)cc1,.,-,.,.,.,.
COc1ccc(-c2cc(C(=O)Nc3c(F)cc(F)cc3Br)no2)cc1,-,-,8.3µM,-,-,-
CCN(CC)c1nn2c(=O)c(C(=O)NCCc3ccc(C)cc3)cnc2s1,.,-64,.,.,.,-
NC(Cc1ccc(C(F)(F)F)cc1)c1csc(Nc2nncc3ccccc23)n1 (stereo not drawn),.,-104,.,.,.,.
Cc1sc2ncnc(NCC(c3ccco3)N(C)C)c2c1C (stereo not drawn),?,-,-,?,-,-
Cc1cc(C)c(OCCCCNCc2ccccc2)c(Cl)c1,-,-,?,11.2µM,-,-
COc1cc2c(c(OC)c1OC)-c1ccc(SC)c(=O)cc1C(NC(=O)c1ccccc1)CC2 (stereo not drawn),.,-63,.,-,.,.
COc1ccc(-n2cccc2/C=C2/NC(=O)N(c3cccc(Cl)c3)C2=O)cc1,-,-,-,-,-,-
Cc1ccc(C(=O)COc2ccc3c(C)cc(=O)oc3c2)cc1,?,-,-,?,-,-
O=C(CSc1nnnn1-c1ccc(Cl)cc1)NC1CCS(=O)(=O)C1 (stereo not drawn),.,-,.,-,-,.
Cc1ccc(/C=C/C(=O)Nc2ccc(N(C)C)cc2)o1,-,-,-,-,-,-
CCc1nnc(NC(=O)CCC(=O)Nc2ccc(Cl)cc2)s1,-,-,-,-,-,-
SMILES,Pf growth 48h,HCMV inh,Pf growth 96h,HCV inh,SARS PLpro yeast,Sm TGR inh
CCC1c2ccccc2C(=O)C1C(N)=O (stereo not drawn),.,-,.,-,.,.
C/C(Cc1ccccc1)=N\NC(=O)CNC(=O)COc1cccc(C)c1,-,-,-,-,-,-
CCNCc1cc(Br)c(OCC(=O)Nc2ccccc2)c(OC)c1,?,-,?,10µM,-,-
CC(=O)N1CCN(C(=O)c2ccc3oc(CCCc4ccccc4)nc3c2)CC1,-,-,13.1µM,-,?,-
CC(C)OC(=O)CSc1nc(N)c(C#N)c(-c2ccco2)c1C#N,?,-,?,-,-,40µM
Cc1cc(Nc2ccc(F)cc2)n2nc(C)nc2n1,.,-,?,-,-,-
O=c1oc2cc(Oc3ccc(C(F)(F)F)cc3[N+](=O)[O-])ccc2c2c1CCC2,-,-,-,?,?,-
O=C(CN1CCN(C(c2ccccc2)c2ccccc2)CC1)NC(=O)NCc1ccco1,9.3µM,-,10µM,-,-,-
O=C(CCN1C(=O)COc2ccccc21)NCCCN1CCN(c2ccccc2F)CC1,-,-,2.6µM,-,-,-
O=C(NC1CCCCC1)c1ccc2c(c1)N(Cc1ccccc1Cl)C(=O)c1ccccc1S2,.,-,.,.,.,-
